The source made the active and inactive calls.

Test [1] is described as follows: A549 cell viability effects, profiling panel, calcein-AM fluorescence, 48 h, basal (AID 1162). Conditions: higher = more signal.
A short description of test [2]: adipocyte viability effects, profiling panel, cell-based, 3T3-L1 adipocytes, calcein-AM fluorescence, 48 h, basal (AID 1163). Conditions: 3T3-L1 adipocytes viability, higher = more signal.
Test [3] in a line: HepG2 cell viability effects, profiling panel, calcein-AM fluorescence, 48 h, basal (AID 1164). Conditions: higher = more signal.
The nature of test [4]: MM1S cell viability effects, profiling panel, calcein-AM fluorescence, 48 h, basal (AID 1165).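 Further: viability of MM1S multiple myeloma cells under basal unstimulated conditions.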 Conditions: higher = more signal.
Test [5] is described as follows: basal RPMI8226 viability, no added stimulus, profiling panel, cell-based, calcein-AM fluorescence, 48 h, PK04 Diversity Set (AID 1166).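 Further: cells grown under basal conditions without added stimulus.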 Conditions: RPMI8226 myeloma viability, higher = more signal.
Test [6] can be described thus: basal HepG2 mitochondrial membrane potential changes, profiling panel, cell-based, JC-1 fluorescence, 24 h, 100 nL compound (AID 1167). Conditions: higher = more signal.
The nature of test [7]: basal 3T3-L1 adipocyte mitochondrial potential changes, profiling panel, cell-based, JC-1 fluorescence, 3T3-L1 adipocytes, 24 h, 100 nL compound (AID 1168). Conditions: JC-1 mitochondrial fluorescence, higher = more signal, called active from +8 up or from −8 down.
Test [8] can be described thus: basal RPMI8226 mitochondrial membrane potential changes, profiling panel, cell-based, JC-1 fluorescence, 24 h, 100 nL compound (AID 1169). Conditions: RPMI8226 myeloma, JC-1 mitochondrial potential fluorescence, higher = more signal.
A short description of test [9]: basal MM1S mitochondrial membrane potential changes, profiling panel, cell-based, JC-1 fluorescence, 24 h, 100 nL compound (AID 1170). Conditions: higher = more signal.
A short description of test [10]: A549 lung cancer cell viability effects, profiling panel, resazurin fluorescence, 24 h, PK04 Diversity Set (AID 1171). Conditions: higher = more signal, called active from +8 up or from −8 down. A general note: Resazurin is reduced to fluorescent resorufin, in cell work by metabolically active cells.
Further: test concentration not given here.

In the case of `O=C1N(CCS(=O)(=O)c2ccccc2)c2ccccc2[C@@H]2OC(c3ccc(OCCCO)cc3)=N[C@]12Cc1ccccc1`, the z-score was 0.661 in test [1]; 1.33 in test [2]; 0.993 in test [3]; -2.75 in test [4]; -1.58 in test [5]; 0.637 in [6]. The z-score in test [7] is 2.24 (inactive); in [8] it was -0.407; in [9], -0.989; in test [10], -2.13 (inactive).

With `CC1CC/C=C\[C@H]2OC34C=CCN(Cn5nnc6ccccc65)C(=O)[C@H]3N(CCCCCO)C(=O)[C@@H]4C2C(=O)O1` (stereo not given in full), the z-score in test [1] was -0.306; in test [2] it was 0.393; in test [3] it was -0.841; in test [4] it was 1.4; in [5], -0.0074; in test [6], 0.944. The z-score in test [7] is 0.516 (inactive); in [8], 0.727; in [9], -0.124; in test [10], 0.411 (inactive).

For the compound `CCOC(=O)C1=CC[C@H]2C(=O)N(c3ccccc3)C(=O)[C@@H]12`, the z-score was -0.538 in [1]; -0.405 in [2]; 0.229 in test [3]; -0.472 in test [4]; 0.217 in test [5]; -1.8 in test [6]. In addition, the z-score is -1.28 (inactive) in test [7], -0.00668 in test [8], 0.371 in test [9] and 0.396 (inactive) in [10].

With `O=C1C[C@@](C(=O)NCc2ccccc2)(c2ccc([N+](=O)[O-])cc2)[C@@H](c2ccc(CO)cc2)N1CC12CC3CC(CC(C3)C1)C2`, the z-score in test [1] is -0.702; in test [2], 0.0687; in [3], -0.487; in test [4], -2.81; in test [5] it was -4.32; in test [6] it was 2.17. The z-score in test [7] is 0.112 (inactive); in test [8], -0.552; in test [9], -1.2; in test [10], -3.09 (inactive).

In the case of `CCN(CC)c1ccc(N2CC=CC34O[C@@H]5/C=C\CCC(C)OC(=O)C5[C@H]3C(=O)N(CCCCCO)[C@@H]4C2=O)cc1` (stereo not given in full), the z-score in test [1] was 0.192; in test [2] it was -0.743; in [3], 0.0376; in test [4], 1.56; in test [5], -0.863; in test [6] it was 0.423. Moreover, the z-score in [7] is 0.158 (inactive); in test [8], -0.0486; in test [9], 1.29; in [10] it was 0.697 (inactive).

On to `C=C(/C(=C/C[C@H](OC(C)=O)c1ccc(OCCO)cc1)c1cc(C(=O)OC)ccc1OC)C(C)C`, for which the z-score in test [1] was 1.32; in test [2], 0.0952; in [3], 0.861; in test [4], -3.04; in test [5], -2.43; in test [6], 2.82. Moreover, the z-score in test [7] was -0.0331 (inactive); in test [8], -0.669; in test [9], -0.631; in test [10] it was 1.05 (inactive).

For the compound `O=C(O)[C@H]1C[C@H]2C(=O)N3CCC[C@H]3C(=O)N2[C@H]1c1ccc(O)cc1`, the z-score is 0.835 in test [1]; 0.469 in test [2]; 0.0504 in test [3]; -0.8 in [4]; 0.0046 in [5]; 1.38 in [6]. In addition, the z-score in test [7] was -0.0658 (inactive); in test [8], -0.703; in [9], -0.22; in [10] it was 0.799 (inactive).

With `COC(=O)[C@@]1(Cc2ccc(F)cc2)[C@H]2c3cc(C(=O)N(C)C)n(Cc4cc(C)n(C)n4)c3C[C@H]2CN1C(=O)c1ccccc1`, the z-score is -0.492 in test [1]; -0.202 in test [2]; -0.395 in test [3]; -0.9 in test [4]; -0.528 in test [5]; 0.635 in [6]. In addition, the z-score in [7] was -1.01 (inactive); in test [8], -0.12; in [9], 0.203; in test [10] it was -0.759 (inactive).

Turning to `COc1ccc(NN2C(C(O)c3ccc(N(C)C)cc3)C=CC3C(=O)N(C4CCCCC4)C(=O)C32)cc1` (stereo not given), the z-score in test [1] is -0.441; in test [2], -1.13; in test [3], -0.173; in test [4], 0.0375; in [5], -0.136; in test [6] it was -0.134. The z-score is -0.771 (inactive) in test [7], 0.651 in test [8], -1.63 in [9] and 0.19 (inactive) in test [10].

As for `CO[C@H]1O[C@H](CO)[C@@H](OC(=O)Nc2ccc(Br)cc2)[C@@H]2OC(=O)[C@H](Cc3cccc(Br)c3)C/C=C/C[C@@H](Cc3cccc(Br)c3)C(=O)O[C@@H]12`, the z-score in test [1] is 0.193; in test [2], 0.461; in test [3], 0.31; in [4], -1.37; in test [5] it was -0.228; in [6] it was -0.741. Further, the z-score in [7] is 1.78 (inactive); in test [8], -0.209; in test [9], -0.456; in test [10] it was -2.1 (inactive).

As to `C=CC[C@@]1(C(=O)N2CCCCC2)N=C(c2ccc(OCCCO)cc2)O[C@@H]1c1ccccc1CN=[N+]=[N-]`, the z-score in [1] is -0.933; in test [2], 0.952; in [3], 0.192; in test [4], -1.09; in test [5], -3.66; in [6], 1.47. For the same compound, the z-score in [7] was -0.307 (inactive); in [8] it was -1.01; in test [9], -0.18; in [10], -1.5 (inactive).

Regarding `COc1cc2c(cc1O)C(c1cccs1)N(Cc1cccc(OC(F)(F)F)c1)CC2` (stereo not given), the z-score in test [1] is -2.79; in test [2] it was -0.0814; in [3], -2.37; in [4], -3.14; in test [5], -4.49; in test [6] it was -2.21. The z-score in [7] is -0.019 (inactive); in [8], -0.774; in test [9], -1.77; in test [10], -1.98 (inactive).

In the case of `CN1C(=O)C2C=CC(C(O)c3ccccc3)N(N3CCCCC3)C2C1=O` (stereo not given), the z-score was -1.15 in [1]; -0.898 in test [2]; -0.0624 in test [3]; -0.4 in test [4]; 0.539 in test [5]; -0.699 in test [6]. The z-score is 0.651 (inactive) in test [7], 0.0583 in test [8], 0.581 in test [9] and -0.789 (inactive) in test [10].

Take `C=CC[C@]1(C(N)=O)COC(c2ccc(OCCCO)cc2)=N1`: the z-score in test [1] is 0.669; in test [2], -0.793; in [3] it was 0.0717; in test [4] it was 0.327; in [5], 1.3; in [6], 0.16. Moreover, the z-score is 0.654 (inactive) in test [7], 0.702 in test [8], -0.753 in test [9] and 0.381 (inactive) in [10].

Turning to `COc1ccc(CCNC(=O)[C@@]2(C)c3ccccc3C(=O)N(c3ccc(C)cn3)[C@H]2c2ccc(CO)cc2)cc1`, the z-score is -0.0466 in test [1]; -0.2 in test [2]; -0.352 in test [3]; -0.64 in test [4]; -0.081 in test [5]; -0.429 in [6]. Also, the z-score in test [7] was 1.22 (inactive); in [8], 0.143; in [9] it was -0.00393; in [10], 0.236 (inactive).

Values taken from PubChem BioAssay.
